# Laboratory results as given in the supplement of paper PMC9588786.
# Structures can show the parent of a compound that is named as a salt. ± gives the standard deviation of the averaged measurements.
# Test system: HT-1080
# Experiment: relative cell viability with RSL3 co-treatment (fraction of control); higher = stronger protection from RSL3-induced ferroptosis (higher viability)
# Conditions: 10 µM
# 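Further: viability read as CCK-8 absorbance at 450 nm in cells co-exposed to the GPX4 inhibitor RSL3, relative to a 0.01% DMSO vehicle control.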
row,Compound,relative cell viability
1,CCN(CC)CCCCNc1ncc2cc(-c3cc(OC)cc(OC)c3)c(NC(=O)NC(C)(C)C)nc2n1,0.633 ± 0.14
2,CCN1CCN(Cc2ccc(C(=O)Nc3ccc(C)c(Oc4ccc5c(c4)CC(=O)N5)c3)cc2C(F)(F)F)CC1,0.46 ± 0.046
3,"Cc1c(CN2CCN(C(=O)[C@H](C)O)CC2)sc2c(N3CCOCC3)nc(-c3cnc(N)nc3)nc12 [Apitolisib (GDC-0980, RG7422)]",0.47 ± 0.09
4,Cc1ccc(Nc2nccc(N(C)c3ccc4c(C)n(C)nc4c3)n2)cc1S(N)(=O)=O [Pazopanib],0.71 ± 0.12
5,Cc1ccc(C(=O)Nc2cccc(C(F)(F)F)c2)cc1Nc1nc(-c2cccnc2)nc2c1cnn2C,0.473 ± 0.23
6,C=CC(=O)Nc1ccc2ncnc(Nc3cccc(Br)c3)c2c1,0.593 ± 0.055
7,O=C1NC(=O)C(c2ccccc2[N+](=O)[O-])=C1Nc1ccc(O)c(Cl)c1,0.847 ± 0.031
8,COc1ccc(Cl)cc1NC(=O)Nc1cc(C)nc2ccccc12,0.71 ± 0.017
9,COc1ccc(COc2cc3oc(=O)c4cc(C(C)O)ccc4c3cc2OC)cc1 (stereo not drawn) [Palomid 529 (P529)],0.537 ± 0.2
10,C#Cc1cccc(Nc2ncnc3cc4c(cc23)OCCOCCOCCO4)c1 [Icotinib],0.64 ± 0.075
11,Cc1cc2c(F)c(Oc3ncnn4cc(OC[C@@H](C)OC(=O)[C@H](C)N)c(C)c34)ccc2[nH]1,0.653 ± 0.095
12,Cc1ccccc1CN1C2=NCCN2C(=O)C2=C1CCN(Cc1ccccc1)C2 [TIC10 Analogue],0.62 ± 0.079
13,O=C(NCc1cccc(O)c1)Nc1nc(-c2ccncc2)cs1,0.77 ± 0.05
14,COc1cc2ncnc(Oc3ccc(CC(=O)Nc4cnn(C(C)C)c4)cc3)c2cc1OC,0.643 ± 0.33
15,Fc1cc(-c2cccc3ncc(-c4cnn(C5CCNCC5)c4)nc23)cc(F)c1CN1CCOCC1,0.787 ± 0.058
16,COCCOc1ccc2c(c1)ncn2-c1ccc2cccc(N3CCC(N)CC3)c2n1,0.82 ± 0.056
17,O=c1ccc2ccc(O)c(O)c2o1 [Daphnetin],0.85 ± 0.017
18,CC(C)(C)Cn1c(N)nc2ccc(-c3[nH]c(C(C)(C)C)nc3-c3ccc(F)cc3)nc21,0.71 ± 0.017
19,CCOc1ccn(-c2ccc(F)cc2)c(=O)c1C(=O)Nc1ccc(Oc2ccnc(N)c2Cl)c(F)c1,0.51 ± 0.092

row,Compound,relative cell viability
1,COc1cc(CCc2cc(NC(=O)c3ccc(N4CC(C)NC(C)C4)cc3)n[nH]2)cc(OC)c1 (stereo not drawn),0.673 ± 0.14
2,CC(=O)Nc1nc(C)c(-c2ccc(Cl)c(S(=O)(=O)NCCO)c2)s1,0.603 ± 0.057
3,CNC(=O)c1nn(C)c2c1C(C)(C)Cc1cnc(Nc3ccc(N4CCN(C)CC4)cc3)nc1-2,0.723 ± 0.16
4,O=S(=O)(c1cccc2cnccc12)N1CCCNCC1 [Fasudil (HA-1077) HCl],1.13 ± 0.1
5,Cc1c(F)cc(C(=O)NC2CC2)cc1-c1ccc(C(=O)NCC(C)(C)C)cn1,0.563 ± 0.12
6,COc1ccccc1-c1cc(Nc2cccc(CS(N)(=O)=O)c2)ncn1,0.613 ± 0.095
7,C=CC(=O)Nc1cccc(Nc2nc(Nc3ccc(NC4CN(CCF)C4)cc3OC)ncc2C(F)(F)F)c1,0.443 ± 0.068
8,CC(C)CC(=O)Nc1n[nH]c2c1CN(C(=O)C1CCN(C)CC1)C2(C)C,0.78 ± 0.069
9,O=C1NCCc2[nH]c(-c3ccncc3)cc21,0.69 ± 0.04
10,COc1cccc(-n2c(=O)[nH]c3cc(Cl)n(-c4ccc(-c5cccc(OC)c5O)cc4)c3c2=O)c1,0.807 ± 0.081
11,C[C@@H](NC(=O)c1ncnc(N)c1Cl)c1ncc(C(=O)Nc2cc(C(F)(F)F)c(Cl)cn2)s1,0.6467 ± 0.0058
12,Cc1ccc(NC(=O)c2cccc(N(C)C)c2)cc1NC(=O)c1ccc(O)cc1,0.587 ± 0.15
13,FC(F)c1nc2ccccc2n1-c1nc(N2CCOCC2)nc(N2CCOCC2)n1,0.723 ± 0.14
14,CCS(=O)(=O)c1cccc(-c2cc(C(=O)NC3CCN(C)CC3)c(C)c3[nH]c4ncc(C)cc4c23)c1,0.397 ± 0.046
15,CCNC(=O)Nc1ccc(-c2nc3c(c(N4CCOC[C@@H]4C)n2)CCN(C2COC2)C3)cc1,0.503 ± 0.2
16,C[C@@H]1COC(Nc2ccc3ncnc(Nc4ccc(OCc5nccs5)c(Cl)c4)c3c2)=N1 [Varlitinib],0.597 ± 0.1
17,CC(C)(CCCCCC(O)CCCCCC(C)(C)C(=O)O)C(=O)O,0.843 ± 0.078
18,O=C(Nc1nc2cccc(-c3ccc(CN4CCS(=O)(=O)CC4)cc3)n2n1)C1CC1 [Filgotinib (GLPG0634)],0.687 ± 0.035
19,CN(C)CCCn1cc(C2=C(c3c[nH]c4ccccc34)C(=O)NC2=O)c2ccccc21,0.837 ± 0.045
